Screening data: PubChem, National Center for Advancing Translational Sciences (NCATS)
Rows were chosen to be rich in hits. Some 11% of all compounds tested hit in one or more screens of this group.
NPR1 antag = Natriuretic polypeptide receptor (hNpr1) antagonism - Primary qHTS. Atrial natriuretic peptide receptor 1 (Homo sapiens), P16066. HEK293 hNpr1 GloSensor cGMP, ANP-stimulated luminescence. Potency, µM (doses to about 46.3 µM), actives largely listed as inhibitors. 76,000 tested, 1.6% active; calls by dose curve; further: nearly all actives have a fitted effect of over 60% in size
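HEK293 cells stably expressing human Npr1 and cGMP GloSensor pGS-40F, loaded 2 h with 2% GloSensor reagent, given compound 30 min at room temperature. Luminescence read before and 20 min after 0.1 nM hNppA.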
HEK cytotox = Cytotoxic Profiling in HEK 293 Cell Line of Diverse Libraries Using Quantitative High-Throughput Screening; 94,000 tested, 6.6% active; Potency, µM (top dose mostly 115 µM), most hits filed as inhibitors; HEK 293 viability, ATP luminescence (CellTiter-Glo), 48-72 h; further: nearly all actives have a fitted effect of over 60% in size
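Pintool-delivered compounds were incubated with HEK 293 cells (250 cells/well) at 37 degree Celsius for 48 or 72 hr. ATP-dependent luminescence (CellTiter-Glo) then reported remaining viable cells.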
3T3 cytotox = Cytotoxic Profiling in NIH 3T3 Cell Line of Diverse Libraries Using Quantitative High-Throughput Screening | AID 1345082, 2018 | 94,000 tested, 4.3% active | NIH 3T3 viability, CellTiter-Glo ATP luminescence, 48-72 h | Potency, µM (doses to about 96.7 µM), most hits filed as inhibitors; further: nearly all actives have a fitted effect of over 55% in size
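Cytotoxicity was measured by CellTiter-Glo ATP luminescence after 48 or 72 h compound exposure at 37 °C. Mouse NIH 3T3 fibroblasts were seeded at 400 cells/well and dosed by 23 nL pin transfer.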
FLuc inh = Firefly luciferase inhibition profiling of diverse chemical library using quantitative high-throughput screening. purified P. pyralis luciferase, luminescence, biochemical. 76,000 tested, 2.5% active. Luciferin 4-monooxygenase (Photinus pyralis), P08659. Potency, µM (highest dose often 115 µM), hits mostly inhibitors. AID 1347043, 2019; further: nearly all actives have a fitted effect of over 65% in size
Target sequence (P08659 whole entry, looked up): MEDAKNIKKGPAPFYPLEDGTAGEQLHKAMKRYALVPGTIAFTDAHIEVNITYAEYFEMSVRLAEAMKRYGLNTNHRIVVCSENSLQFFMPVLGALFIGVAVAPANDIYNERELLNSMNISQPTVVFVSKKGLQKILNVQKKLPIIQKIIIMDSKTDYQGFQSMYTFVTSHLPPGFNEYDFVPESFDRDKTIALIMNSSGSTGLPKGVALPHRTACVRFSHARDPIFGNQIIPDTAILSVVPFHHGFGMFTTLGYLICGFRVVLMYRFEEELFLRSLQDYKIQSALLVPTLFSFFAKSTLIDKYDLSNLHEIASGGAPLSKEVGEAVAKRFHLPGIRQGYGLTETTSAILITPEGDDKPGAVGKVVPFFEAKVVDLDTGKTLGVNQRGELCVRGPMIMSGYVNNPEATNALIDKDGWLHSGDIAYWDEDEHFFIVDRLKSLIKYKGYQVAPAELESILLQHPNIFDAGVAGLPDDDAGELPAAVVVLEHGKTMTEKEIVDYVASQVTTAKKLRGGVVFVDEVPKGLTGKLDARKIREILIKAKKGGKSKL
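Luminescence read by CCD imager after adding enzyme (10nM final) to wells holding compound, titrated in qHTS. Substrates 10uM each D-luciferin and ATP; buffer 50mM Tris acetate pH 7.5, 10mM Mg acetate, Tween-20, BSA.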
A number is an active result; - = inactive; ? = inconclusive; . = no result given; ! = repeats disagree. Unless noted, the call rests on the fitted dose curve; in most records, active means well fitted curve in the direction sought with a large enough effect; inconclusive means small, poorly fitted or top-dose-only effect, or another doubt; inactive means no such curve, though single readings can be large; an effect the other way counts as inactive or inconclusive.

SMILES	NPR1 antag	HEK cytotox	3T3 cytotox	FLuc inh
N#CC1CCN(C(=O)c2nc3cccnc3n(Cc3ccccc3)c2=O)CC1	.	-	-	.
COc1ccccc1NC(=O)c1cc(-c2ccccc2C(F)(F)F)nc2c1cnn2C	.	44.7µM	?	.
CCN1C(=O)C2CC3(CCN(C(=O)c4ccc(Cc5c(C)noc5C)o4)CC3)CN2C1=O (stereo not given)	.	-	-	.
CN1C(=O)[C@H]2CN(Cc3ccc(C#N)cc3)C[C@H]2C1=O	-	-	-	-
COc1ccc(NC(=O)O[C@@H]2CC[C@]3(C)C(CC[C@@H](O)[C@H]3CC(=O)NCc3ccc4c(c3)OCO4)[C@]2(C)CO)cc1 (stereo not given in full)	-	?	44.7µM	-
N[C@H]1CCN2C(=O)c3cc(-c4ccccc4F)ccc3NC(=O)[C@H]12	-	-	-	-
CCc1ccc(CN2CCC(CNC(=O)c3occc3C)CC2)nc1	-	?	-	-
C=CCNC(=O)C[C@@H]1CCN(C(=O)Nc2cccc(C(=O)OCC)c2)C[C@@H]1CC	-	-	-	-
Cc1ccc(-c2cc3c(=O)n(CC(O)c4ccc(C)c(C)c4)ccn3n2)c(C)c1 (stereo not given)	?	39.8µM	?	-
COc1ccccc1-c1ccnc(N[C@H]2CO[C@H]3[C@@H]2OC[C@@H]3NS(=O)(=O)c2ccc(NC(C)=O)cc2)n1	?	?	?	-
O=C1NC(C(=O)N2CCOCC2)CN1Cc1ccccc1 (stereo not given)	-	-	-	-
c1ccc(-c2noc(-c3cncnc3NC3CCCCCC3)n2)cc1	-	-	-	-
COCCCNC(=O)C1CCN(c2ccnc3ccnn23)CC1	.	-	-	.
O=C(c1cc(F)ccc1F)N1CCC(n2cc(-c3nc(-c4ccccc4)no3)nn2)CC1	-	?	?	-
O=C(c1nccs1)c1cccnc1N1CCNCC(O)C1 (stereo not given)	-	-	-	-
Cc1ccc(Nc2ccnc(N3CCC(C(=O)N4CCN(c5ncccn5)CC4)CC3)n2)cc1	.	18µM	35µM	.
CN(Cc1ccc(F)cc1)c1ccc2ncc(Nc3cccc(O)c3)n2n1	?	63.1µM	?	-
CC(=O)Nc1ccc(CN2CCC3(CC2)CC(c2cccc(C(F)(F)F)c2)=NO3)cc1	-	40µM	35µM	-
COc1cccc(-c2noc3c2CN(C(=O)c2ccc(C)cc2OC)CC3)c1	?	?	?	-
O=C(Nc1ccccc1Cl)C1CN(C2CCCC2)C(=O)N1 (stereo not given)	.	-	-	.
Fc1ccc(-c2cnc([C@@H]3COCCN3Cc3cccnc3)[nH]2)c(F)c1	-	?	?	-
O=C(C1COc2ccccc2C1)N1CCC(Cc2noc(C3CC3)n2)CC1 (stereo not given)	-	?	?	-
CCOC(=O)C1(Cc2ccccc2C)CCCN(Cc2cnc(C)s2)C1 (stereo not given)	-	?	-	-
CC(=O)Nc1cccc(-c2nc(-c3c(C)noc3C)cc3c2cc(-c2ccccc2)n3C)c1	-	?	11.2µM	-
COc1ccc(OCC2(C)COc3ccc(C(=O)N(C)CCN(C)C)cc3N2)cc1 (stereo not given)	-	-	?	-
SMILES	NPR1 antag	HEK cytotox	3T3 cytotox	FLuc inh
Cc1ccc(C2(C(=O)N[C@@H]3COCC[C@@H]3OCc3ccccc3)CC2)cc1	-	45µM	?	-
Cn1ccnc1CN1C(=O)CO[C@H]2CN(C(=O)c3cnccn3)C[C@H]21	-	-	-	-
O=C1COc2ccc(-c3cn[nH]c3)nc2CN1Cc1ccc(C(F)(F)F)cc1	-	?	10µM	-
COc1cncc(Nc2cnc3ccc(-c4ccc(F)cc4)nn23)c1	-	100µM	79µM	-
COc1cccc(CN2C[C@@H](CO)[C@H](NC(=O)c3ccccc3)C2)c1	-	35.5µM	?	-
CCCc1noc(-c2cn(C3CCN(C(=O)c4ccc(OC)c(F)c4)CC3)nn2)n1	-	-	-	-
Cc1ccncc1-c1c(C)nn2c1N(Cc1cccc(OC(F)(F)F)c1)CCC2	?	32µM	?	-
c1ccc(CN2CCC(Oc3nccnc3N3CCc4ccccc43)C2)nc1 (stereo not given)	-	39.8µM	?	-
COc1ccc(-c2cn3cc(C(=O)NC4CCCCCC4)nc3s2)cc1	.	-	-	.
Cc1ccc(-c2cccc(CN3CCCC(N[S+](C)(=O)[O-])C3)c2)cc1Cl (stereo not given)	.	22µM	28µM	.
COc1ccc(/C=C/CN2CCN(Cc3ccccc3)CC(O)C2)cc1 (stereo not given)	-	?	-	-
Cc1noc(C)c1CN1CCc2nc(C(=O)NCc3ccccc3)oc2CC1	-	?	-	-
O=C1Nc2ccccc2CN(Cc2ccccc2)C12CCNC2 (stereo not given)	.	?	89µM	.
COCCn1c(=O)c(C(=O)NCc2ccc(Cl)cc2)nc2cccnc21	.	?	-	.
O=S(=O)(c1ccccc1)N1CCc2nnc(C3CC3)n2CC1	.	-	-	.
COCCN1CCCCCC(O)c2cc(C(=O)N3CCN(c4cccc(OC)c4)CC3)ccc21 (stereo not given)	-	40µM	?	-
O=C(NC1CCCN(CCc2ccccc2)C1)C1(Cn2cccn2)CC1 (stereo not given)	-	-	?	-
O=C(c1ccsc1)N1CCCn2cc(-c3ccccc3F)nc21	-	-	-	35µM
O=C(c1cnc2n[nH]c(-c3ccccc3)c2n1)N1CCN(c2ccccn2)CC1	-	71µM	?	-
O=C(CCC[C@H]1NC[C@@H]2CC1CN(Cc1ccccc1)C2)NCCCN1CCCCC1	-	-	-	-
COCCn1cc(CN2CCN(Cc3cccc(F)c3)CC2)ccc1=O	-	?	?	-
Cc1ccc(NC(=O)CN2C(=O)NC3(CCC(C)CC3)C2=O)cc1Cl (stereo not given)	-	?	-	-
Cc1ccc(CN2CCC3(CCC3N3CCOCC3)CC2)cc1C (stereo not given)	.	-	-	.
Cc1ccc(CN(C)Cc2ccccc2C(F)(F)F)cc1	-	-	-	-
O=C(N1CCOc2ccc(CN3CCc4ccccc4C3)cc2C1)C1(c2ccccc2)CC1	?	45µM	?	-
SMILES	NPR1 antag	HEK cytotox	3T3 cytotox	FLuc inh
COc1ccccc1-c1ccnc(-c2nnc(C)n2Cc2ccncc2)c1	-	-	56µM	-
Cc1ccc(-n2nc(C)c([C@@H]3C=C[C@@H](NC(=O)CC(C)(C)CC(=O)O)C3)c2C)cc1Cl	-	-	?	-
COC(=O)c1ccc2c(c1)nc1n2[C@@H](CNCc2ccc(S(C)(=O)=O)cc2)COC1	-	-	-	-
Oc1cccc(Nc2cnc3ccc(-c4ccc(F)cc4)nn23)c1	-	?	?	20µM
COc1cc(C(=O)N2CCN(c3cc(-c4ccc(Cl)cc4)[nH]n3)CC2)cc(OC)c1OC	?	?	25.1µM	-
O=C(c1ccco1)N1CCC(Cc2nc(-c3ccccc3)no2)CC1	?	?	?	-
CN1CCN(c2nc3c(c(=O)[nH]2)CCN(Cc2ccccc2C(F)(F)F)CC3)CC1	-	79µM	-	-
O=C(N[C@H]1CCN2C(=O)c3cc(-c4cccc(C(F)(F)F)c4)ccc3NC(=O)[C@H]12)c1cnccn1	-	45µM	79µM	-
